# Reference: ChEMBL document CHEMBL3988442, “University of Dundee, Small-Polar-MMV Screening Library” (2021)
# For some assays here: Results with a measured potency or affinity are listed apart.
# Tests used:
# Design in all cases: scale not given: direction of the effect not stated beside the values
# [1] = target: Protein translocase subunit SecA (Escherichia coli (strain K12)) (UniProt P10408); test: Assay to Identify E. coli SecA ATPase Inhibitors; assay type: functional; settings: 30 µM
# [2] = target: T1, Ubiquitin-activating enzyme e1, putative (Leishmania donovani (strain BPK282A1)) (UniProt E9BSI1); test: Leishmania donovani Ubiquitin Activating Enzyme (LdE1); assay type: functional; settings: 30 µM
# T1 sequence (whole entry): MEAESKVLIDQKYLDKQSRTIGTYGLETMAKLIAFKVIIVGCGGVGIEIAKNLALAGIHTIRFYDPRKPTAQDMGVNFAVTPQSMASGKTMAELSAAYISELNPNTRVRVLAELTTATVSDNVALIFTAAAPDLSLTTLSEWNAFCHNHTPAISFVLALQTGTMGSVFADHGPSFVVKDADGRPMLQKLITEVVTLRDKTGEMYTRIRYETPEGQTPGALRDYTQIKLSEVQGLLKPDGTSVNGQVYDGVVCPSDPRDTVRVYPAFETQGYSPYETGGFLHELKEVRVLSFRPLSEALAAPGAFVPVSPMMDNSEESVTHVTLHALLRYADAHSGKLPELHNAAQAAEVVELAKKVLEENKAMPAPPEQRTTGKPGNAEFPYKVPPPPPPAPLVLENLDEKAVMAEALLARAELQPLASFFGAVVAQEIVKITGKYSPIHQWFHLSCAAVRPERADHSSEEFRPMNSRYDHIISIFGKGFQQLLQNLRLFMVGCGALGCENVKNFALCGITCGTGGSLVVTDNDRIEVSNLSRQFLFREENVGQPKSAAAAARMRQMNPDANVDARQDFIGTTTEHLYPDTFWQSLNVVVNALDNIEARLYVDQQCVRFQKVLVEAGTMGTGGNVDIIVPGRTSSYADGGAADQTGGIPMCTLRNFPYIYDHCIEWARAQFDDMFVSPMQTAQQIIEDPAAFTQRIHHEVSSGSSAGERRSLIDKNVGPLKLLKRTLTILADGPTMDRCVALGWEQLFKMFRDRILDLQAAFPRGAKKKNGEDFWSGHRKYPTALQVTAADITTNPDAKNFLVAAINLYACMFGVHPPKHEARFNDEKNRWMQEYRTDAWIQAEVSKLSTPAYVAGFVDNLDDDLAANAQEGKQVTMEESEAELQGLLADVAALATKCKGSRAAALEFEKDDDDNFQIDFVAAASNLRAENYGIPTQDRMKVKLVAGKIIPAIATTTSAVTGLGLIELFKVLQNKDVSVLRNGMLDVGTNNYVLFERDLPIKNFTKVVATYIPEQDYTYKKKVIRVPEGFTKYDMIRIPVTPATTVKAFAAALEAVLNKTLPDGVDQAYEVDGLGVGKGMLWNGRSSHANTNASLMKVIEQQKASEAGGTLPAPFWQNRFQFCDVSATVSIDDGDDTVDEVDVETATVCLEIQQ
# [3] = target: AMP-activated protein kinase, AMPK (Homo sapiens) (UniProt P54646+O43741+P54619+Q9UGJ0+Q9Y478+Q13131+Q9UGI9); test: AMP-dependent Kinase enzyme assay. An in vitro enzyme assay that detects ADP turnover that is directly proportional to AMPK activity. This uses naive AMPK that is activated during the assay with MK-8722; assay type: functional; settings: 30 µM
# [4] = target: Sialic acid-binding Ig-like lectin 9 (Homo sapiens) (UniProt Q9Y336); test: Hs-Siglec9 ALPHAscreen SOP 20170721; settings: 10 µM
# Trypanosoma cruzi = test: Trypanosoma cruzi phosphomannomutase and mannose-1-phosphate guanylyltransferase assay; assay type: functional; settings: 10 µM
# [5] = target: T2, Arginase-2, mitochondrial (Homo sapiens) (UniProt P78540); test: in vitro enzyme assay to detect the production of urea directly proportional to the activity of Arginase II; assay type: functional; settings: 33.3 µM; also: in the data most compounds retested in dose-response had high values
# T2 sequence (whole entry): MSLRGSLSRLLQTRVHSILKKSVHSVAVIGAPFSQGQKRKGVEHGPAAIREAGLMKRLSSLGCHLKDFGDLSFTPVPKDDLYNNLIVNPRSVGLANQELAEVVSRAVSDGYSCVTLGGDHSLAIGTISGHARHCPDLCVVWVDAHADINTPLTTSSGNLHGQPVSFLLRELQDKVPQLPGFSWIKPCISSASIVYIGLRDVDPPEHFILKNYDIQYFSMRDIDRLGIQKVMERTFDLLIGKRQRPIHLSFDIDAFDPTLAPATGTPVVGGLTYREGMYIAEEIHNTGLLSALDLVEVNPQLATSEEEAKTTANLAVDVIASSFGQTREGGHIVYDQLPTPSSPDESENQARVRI
# [6] = target: T3, Proteasome subunit beta (Trypanosoma cruzi) (UniProt O96673); test: Trypanosoma cruzi proteasome chymotrypsin-like activity (TcProtChymo) assay.; also: in the data most compounds retested in dose-response had high values; assay type: functional; settings: 9.37 µM
# T3 sequence (whole entry): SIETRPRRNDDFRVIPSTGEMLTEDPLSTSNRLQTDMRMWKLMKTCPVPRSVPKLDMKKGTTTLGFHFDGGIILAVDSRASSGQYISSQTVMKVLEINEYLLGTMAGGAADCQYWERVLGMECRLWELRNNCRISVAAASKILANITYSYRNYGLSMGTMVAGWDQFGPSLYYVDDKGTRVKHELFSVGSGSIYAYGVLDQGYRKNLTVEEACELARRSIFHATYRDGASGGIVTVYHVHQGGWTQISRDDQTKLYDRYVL
# Homo sapiens = species: Homo sapiens; test: To identify inhibition of the IFN signalling (Jak-Stat) pathway via expression of an eGFP reporter gene under the control of an IFN-stimulated response element (ISRE) containing MxA promoter.; assay type: functional; settings: 30 µM
# [7] = target: T4, Tyrosyl-tRNA synthetase, putative (Trypanosoma cruzi (strain CL Brener)) (UniProt Q4DSP6); test: Trypanosoma cruzi tyrosyl tRNA synthetase (TcYRS) _High Tyrosine SOP; assay type: functional; settings: 30 µM; also: in the data most compounds retested in dose-response had high values
# T4 sequence (whole entry): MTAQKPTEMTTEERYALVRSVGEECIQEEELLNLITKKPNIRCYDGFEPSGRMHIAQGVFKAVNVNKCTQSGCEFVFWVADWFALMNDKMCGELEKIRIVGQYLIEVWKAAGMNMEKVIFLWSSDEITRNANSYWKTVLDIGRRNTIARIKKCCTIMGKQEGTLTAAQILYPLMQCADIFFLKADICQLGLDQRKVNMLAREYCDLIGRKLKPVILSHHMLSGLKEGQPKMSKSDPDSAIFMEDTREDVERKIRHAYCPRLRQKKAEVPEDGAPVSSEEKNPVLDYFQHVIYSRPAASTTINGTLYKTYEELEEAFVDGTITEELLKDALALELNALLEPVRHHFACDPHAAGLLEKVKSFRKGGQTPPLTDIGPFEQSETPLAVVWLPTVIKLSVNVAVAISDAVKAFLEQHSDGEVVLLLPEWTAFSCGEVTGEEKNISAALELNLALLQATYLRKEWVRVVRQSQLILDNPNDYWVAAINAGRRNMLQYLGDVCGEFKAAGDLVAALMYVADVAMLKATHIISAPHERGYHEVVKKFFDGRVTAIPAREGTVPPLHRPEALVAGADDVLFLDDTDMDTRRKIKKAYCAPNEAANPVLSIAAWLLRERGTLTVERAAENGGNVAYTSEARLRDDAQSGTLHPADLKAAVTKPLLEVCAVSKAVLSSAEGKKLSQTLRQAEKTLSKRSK
# [8] = target: T4, Tyrosyl-tRNA synthetase, putative (Trypanosoma cruzi (strain CL Brener)); test: Trypanosoma cruzi tyrosyl tRNA synthetase (TcYRS) SOP; assay type: functional; settings: 30 µM
# [9] = target: Chromo domain-containing protein 1 (Saccharomyces cerevisiae (strain ATCC 204508 / S288c) (Baker's yeast)) (UniProt P32657); test: ScCHD-1 Enzyme Inhibition Assay; assay type: functional; settings: 30 µM; also: in the data most compounds retested in dose-response had high values
# Chromo domain-containing protein 1 (Saccharomyces cerevisiae (strain ATCC 204508 / S288c) (Baker's yeast)), sequence (P32657 whole entry, the tested form may be a part): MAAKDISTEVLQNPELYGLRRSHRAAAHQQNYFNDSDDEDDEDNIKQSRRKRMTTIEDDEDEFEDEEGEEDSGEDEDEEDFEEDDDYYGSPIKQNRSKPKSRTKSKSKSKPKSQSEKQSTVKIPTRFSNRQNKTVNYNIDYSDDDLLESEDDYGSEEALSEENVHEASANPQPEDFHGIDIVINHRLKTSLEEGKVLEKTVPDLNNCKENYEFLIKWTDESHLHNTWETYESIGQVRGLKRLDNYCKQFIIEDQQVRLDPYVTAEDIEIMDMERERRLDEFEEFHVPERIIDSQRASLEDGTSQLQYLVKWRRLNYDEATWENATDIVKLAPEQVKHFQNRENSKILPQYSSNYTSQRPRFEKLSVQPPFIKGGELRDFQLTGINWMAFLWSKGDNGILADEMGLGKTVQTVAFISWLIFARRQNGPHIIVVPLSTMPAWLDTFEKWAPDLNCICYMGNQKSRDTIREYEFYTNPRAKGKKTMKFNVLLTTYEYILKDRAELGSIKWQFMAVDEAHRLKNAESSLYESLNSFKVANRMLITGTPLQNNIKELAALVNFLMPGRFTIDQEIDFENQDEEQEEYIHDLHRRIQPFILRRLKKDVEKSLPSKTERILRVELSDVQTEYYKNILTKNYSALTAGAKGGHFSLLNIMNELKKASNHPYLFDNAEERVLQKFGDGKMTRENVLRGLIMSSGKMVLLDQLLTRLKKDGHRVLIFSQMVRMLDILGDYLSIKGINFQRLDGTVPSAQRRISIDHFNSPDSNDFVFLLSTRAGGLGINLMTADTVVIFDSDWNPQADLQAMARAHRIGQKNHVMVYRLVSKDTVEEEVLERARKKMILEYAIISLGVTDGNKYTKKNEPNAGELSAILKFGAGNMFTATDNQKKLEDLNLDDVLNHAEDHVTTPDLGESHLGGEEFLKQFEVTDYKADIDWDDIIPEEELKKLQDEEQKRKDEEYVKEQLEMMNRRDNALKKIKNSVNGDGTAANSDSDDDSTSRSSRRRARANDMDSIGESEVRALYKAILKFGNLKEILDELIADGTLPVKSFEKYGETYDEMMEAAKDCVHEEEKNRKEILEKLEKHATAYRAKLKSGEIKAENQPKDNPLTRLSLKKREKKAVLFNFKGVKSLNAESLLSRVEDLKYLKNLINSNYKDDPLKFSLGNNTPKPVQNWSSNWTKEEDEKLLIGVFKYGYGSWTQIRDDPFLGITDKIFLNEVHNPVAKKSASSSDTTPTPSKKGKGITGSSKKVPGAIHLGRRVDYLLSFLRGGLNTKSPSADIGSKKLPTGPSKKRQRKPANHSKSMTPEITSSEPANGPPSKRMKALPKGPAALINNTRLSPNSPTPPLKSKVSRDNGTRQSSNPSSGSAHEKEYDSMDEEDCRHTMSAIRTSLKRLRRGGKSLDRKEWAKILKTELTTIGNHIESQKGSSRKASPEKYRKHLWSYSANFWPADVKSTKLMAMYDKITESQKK
# Protein translocase subunit SecA (Escherichia coli (strain K12)), sequence (P10408 whole entry): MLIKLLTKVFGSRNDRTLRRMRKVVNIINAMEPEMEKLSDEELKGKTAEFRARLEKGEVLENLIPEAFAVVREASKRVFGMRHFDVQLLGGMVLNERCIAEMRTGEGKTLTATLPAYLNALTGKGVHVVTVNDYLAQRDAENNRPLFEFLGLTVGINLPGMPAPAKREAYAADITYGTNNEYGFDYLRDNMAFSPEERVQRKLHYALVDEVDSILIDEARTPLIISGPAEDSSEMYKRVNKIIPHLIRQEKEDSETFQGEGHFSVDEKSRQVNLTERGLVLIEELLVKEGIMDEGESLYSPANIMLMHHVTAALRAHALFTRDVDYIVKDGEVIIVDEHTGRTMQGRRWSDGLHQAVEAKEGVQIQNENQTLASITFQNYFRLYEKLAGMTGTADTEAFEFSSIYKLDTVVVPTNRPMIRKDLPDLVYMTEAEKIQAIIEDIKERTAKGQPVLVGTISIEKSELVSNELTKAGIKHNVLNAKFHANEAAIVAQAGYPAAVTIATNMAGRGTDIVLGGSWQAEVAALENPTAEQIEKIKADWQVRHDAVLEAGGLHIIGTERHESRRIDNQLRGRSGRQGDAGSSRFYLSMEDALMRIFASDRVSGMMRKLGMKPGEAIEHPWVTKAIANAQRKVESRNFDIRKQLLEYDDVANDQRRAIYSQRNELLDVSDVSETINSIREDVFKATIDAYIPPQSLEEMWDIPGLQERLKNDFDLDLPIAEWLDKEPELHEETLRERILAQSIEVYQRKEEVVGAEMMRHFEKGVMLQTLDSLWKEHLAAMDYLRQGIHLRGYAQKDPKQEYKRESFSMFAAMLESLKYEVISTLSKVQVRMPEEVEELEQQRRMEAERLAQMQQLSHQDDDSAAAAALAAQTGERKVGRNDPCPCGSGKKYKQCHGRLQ
# Sialic acid-binding Ig-like lectin 9 (Homo sapiens), sequence (Q9Y336 whole entry): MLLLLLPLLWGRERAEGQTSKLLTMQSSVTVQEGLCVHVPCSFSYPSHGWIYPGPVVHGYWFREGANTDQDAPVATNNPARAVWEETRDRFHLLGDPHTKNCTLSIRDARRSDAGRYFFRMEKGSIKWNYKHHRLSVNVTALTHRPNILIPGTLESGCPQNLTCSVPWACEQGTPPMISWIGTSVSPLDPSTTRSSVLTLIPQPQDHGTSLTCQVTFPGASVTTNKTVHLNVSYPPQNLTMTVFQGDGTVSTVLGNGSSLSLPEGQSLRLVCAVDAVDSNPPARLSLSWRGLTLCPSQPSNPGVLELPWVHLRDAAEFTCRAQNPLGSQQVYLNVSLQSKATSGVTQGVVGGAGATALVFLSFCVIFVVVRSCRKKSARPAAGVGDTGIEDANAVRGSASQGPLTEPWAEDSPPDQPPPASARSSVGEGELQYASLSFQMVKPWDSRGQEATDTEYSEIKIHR
SMILES,Percent Effect [1] [%],Percent Effect [2] [%],Percent Effect [3] [%],Percent Effect [4] [%],Percent Effect (Trypanosoma cruzi) [%],Percent Effect [5] [%],Percent Effect [6] [%],Percent Effect (Homo sapiens) [%],Percent Effect [7] [%],Percent Effect [8] [%],Percent Effect [9] [%]
COc1ncc(-c2nccn2CCN(C)C)cn1,-3.87,-2.7,-2.61,1.15,-0.965,-3.81,20.9,2.02,-2.65,2.44,-3.6
Cc1nn(C)cc1CN(C)Cc1cc2c(cc1OC(F)F)OCO2,-4.54,0,-4.17,-1.2,1.07,-0.744,-3.18,-8.11,-1.07,3.7,-3.28
Cn1cc(CN2CCCC3(CCN(Cc4cccnc4)C3=O)C2)cn1 (centres undefined),-0.768,21.6,-0.596,-4.91,3.81,7.33,14,-9.12,1.08,12.8,1.58
Cc1nnc2n1CCN(Cc1csc(-c3ccc(F)cc3)n1)C2,-4.19,5.41,-2.56,4.19,8.26,-4.62,5.75,4.35,3.96,15.8,-6.22
